# Laboratory results: ChEMBL document CHEMBL4513216, “Probing the Open Global Health Chemical Diversity Library for Multistage-Active Starting Points for Next-Generation Antimalarials” (ACS Infect Dis, 2020)
# The whole screen tested about 68,000 compounds, of which about 2,700 (4%) showed an effect of 50% or more. The full list was thinned out, with strong results kept by preference.
# Test system: Plasmodium berghei
# Assay: Screen against P. berghei liver stage (PbLuc), transformed with Luciferase, at 2uM
# Type: functional, HepG2
# Conditions: tested at 2 uM
row,SMILES,INHIBITION
1,O=C(Cc1ccc(F)cc1)NCCNCc1cccc(O)c1,-49.9%
2,c1nc(N2CCCC2Cn2cncn2)c2sccc2n1 (stereo not given),-48.41%
3,COc1c(C2CCCN2C(=O)CCNc2ncccn2)c(C)nn1C (stereo not given),6.89%
4,O=C(NCCn1ccnc1)N1CCN(Cc2cccs2)CC1,-68.26%
5,Clc1ccc2cccnc2c1CN1CCn2c(nnc2C2CC2)C1,55.36%
6,CCOc1ccccc1CNC(=O)NCC(c1cnn(C)c1)N(C)C (stereo not given),71.95%
7,CC(=O)NCc1cc2n(n1)CCN(Cc1ccccc1OC(F)(F)F)C2,27.52%
8,CCc1cnc(CN(C(C)=O)C2CCN(CCN3CCCCC3)C2)o1 (stereo not given),56.02%
9,Cc1ccc(OCCN2CCN(Cc3cnn(CCO)c3)CC2)cc1,-72.55%
10,CC1CN(S(=O)(=O)c2ccc(C(=O)NCC(F)F)cc2)CCCO1 (stereo not given),9.21%
11,Cc1nnc2n1CCN(C(=O)c1cnc3c(cnn3C(C)C)c1)C2,17.48%
12,COc1cccc(F)c1C(C)NC(=O)NCc1ccnc(C)n1 (stereo not given),-38.35%
13,CC(=O)N1CCC(CCNC(C)c2cc(F)cc(F)c2)CC1 (stereo not given),14.63%
14,Cc1ncc2c(n1)CN(CC(=O)Nc1cccnc1)CC2,51.94%
15,CCN(C(=O)NCc1cccnc1N(C)C)C(C)c1cccnc1 (stereo not given),57.75%
16,Cc1cnn(CC2CCCCN2C(=O)c2c(C)noc2C)c1 (stereo not given),-13.24%
17,Cc1cc(-c2c(C)c(-c3cnn(C)c3)nc(N)c2C#N)oc1C,23.43%
18,CC(C)CN1CCC(NCCNc2cccnc2)CC1,2.06%
19,O=C(c1cccn1Cc1cccs1)N1CCC(C(=O)N2CCCC2)CC1,17.42%
20,O=C(c1cc(C2CC2)[nH]n1)N1CCN(Cc2ccc(Cl)cc2)CC1,59.99%
21,CC(C)(C)NS(=O)(=O)c1cc(NC(=O)C2CC2)ccc1F,62.51%
22,COCc1nc(C2CC2)nn1-c1ccccc1Cl,72.05%
23,CC(Cc1c(F)cccc1F)NC(=O)CSCC(N)=O (stereo not given),14.19%
24,O=C([C@H]1CC[C@@H]2[C@@H](CCN2Cc2nccs2)O1)N1CCOCC1,77.07%
25,COc1cc(N2C[C@@H]3COC[C@]3(COCc3ccccn3)C2)ncn1,-14.27%

row,SMILES,INHIBITION
1,CC(C)c1nn(C)c(N(C)C)c1CNCCC(=O)NC1CCCC1,-0.64%
2,Cc1cc(CN2CCN(C(=O)CCc3ccco3)CC2)on1,19.91%
3,CSCC[C@H](N)C(=O)NCc1cc2n(n1)CCCN(C1CCCCC1)C2,-46.68%
4,COC[C@@]12CCO[C@@H]1CCN(C(=O)Cc1ccc(C)cc1)C2,11.37%
5,COc1ccc(OCCN(C)S(=O)(=O)c2cnn(C)c2)cc1,83.12%
6,Cc1cc(S(=O)(=O)Nc2cccc(OC(F)F)c2)sc1C(=O)O,68.61%
7,COc1ccc(CN(C)c2ncc(S(N)(=O)=O)s2)c(OC)c1,67.36%
8,CCOCCn1nc(C2CCNCC2)n(Cc2ccccc2)c1=O,49.95%
9,CN(Cc1noc(C2CC2)n1)C1CCN(CCn2cc(C#N)cn2)C1 (stereo not given),-9.17%
10,O=C(N[C@]12CC1CN(C(=O)c1ccco1)C2)c1ccoc1 (stereo not given in full),14.47%
11,Cn1cc(C(=O)N2CCCC(c3cc(O)n(C)n3)C2)cn1 (stereo not given),27.39%
12,CC(C)Nc1ncnc2c1CCN(C(=O)NCc1cccc(F)c1)CC2,-36.75%
13,CCCc1nc(C(C)(C)NC(=O)C2CC(=O)N(CC)C2)no1 (stereo not given),-2.17%
14,CN(Cc1ccco1)[C@@H]1CN(Cc2cccnc2)C[C@@H]2CCCO[C@@H]21,29.36%
15,O=c1[nH]nc2nc(N3CCOCC3)ccn12,-60.22%
16,Cc1ccc2[nH]c(=O)c(CNCCCN3CCOCC3)cc2c1,22.39%
17,COCCN1CCC(CNC(=O)C2(c3cc(C)cc(C)c3)CC2)CC1,39.72%
18,CCCc1nc(C)c(C(=O)NS(=O)(=O)c2cccnc2)s1,-25.2%
19,COCCC(=O)N1CCC2(COCc3cnc(-c4cccnc4)nc32)C1 (stereo not given),-20.41%
20,Cc1ccc(CS(=O)(=O)CC(=O)NCc2ccccc2F)cc1,26.74%
21,CC(C)c1nc(C(=O)N2C[C@H](C(C)C)[C@@H](N)C2)cs1,58.69%
22,CC(C)(C)CC(=O)Nc1ncn(CC(=O)NCc2ccccc2)n1,-34.98%
23,Cc1ccc(CNC(CN2CCN(C)CC2)c2ccccc2)cc1 (stereo not given),-10.6%
24,CCc1nnc(CSc2ccccn2)o1,-9.88%
25,CS(=O)(=O)c1ccc(C(=O)NCCNc2ncccn2)cc1,35.65%

row,SMILES,INHIBITION
1,CCOC(=O)N(C)C1CCN(Cc2cnc3ccccn23)CC1,2.26%
2,C=c1occc1=C1NC(c2cccc(CN3CCOCC3)c2)=NO1,1.42%
3,CNC(=O)CS(=O)(=O)C1CCN(S(=O)(=O)c2cccc(Cl)c2C)CC1,-52.21%
4,O=C1CCCN1Cc1nnc2n1CCN(Cc1ccoc1)CC2,-11.91%
5,O=C(CCc1ccc(O)cc1)N1CCC(Cc2ccc(CO)cc2)C1 (stereo not given),11.28%
6,Cc1cccc(CN2CCc3cc(C(=O)O)c(N(C)C)nc3CC2)n1,30.19%
7,CC(C)(CCS(C)(=O)=O)CNc1ccc2ccc(F)cc2n1,50.93%
8,N#Cc1nc(COc2ccc3c(c2)OCO3)oc1NC1CC1,51.42%
9,Cc1cnn(CCNCc2nc(CNC(=O)c3ccccc3)no2)c1,47.23%
10,CN(Cc1cscn1)C1CCN(C(=O)OC(C)(C)C)CC1,-33.82%
11,CNc1cc2c(nn1)CCN(C(=O)c1ccc3c(c1)OCO3)C2,50.18%
12,Cc1cc2n(n1)CC(CNCc1cc(C)on1)CN2 (stereo not given),57%
13,O=C(O)c1nnn(Cc2cccc(C(F)(F)F)c2)c1-c1ccncc1,43.75%
14,Cc1nc[nH]c1CN(Cc1ccc(F)cc1)C1CC(C)(C)NC(C)(C)C1,-24.35%
15,Cc1cccc(CN(Cc2ccccn2)Cc2ncc(C(C)(C)C)o2)c1,43.44%
16,Cc1cccc(CN2CCN(C(=O)c3cnc(C)[nH]c3=O)CC2)c1,43.15%
17,CC(C)c1cc(N[C@H](C(N)=O)C(C)C)n2nccc2n1,-48.3%
18,Cc1nc(CCNC(=O)NC2CCN(c3ncccn3)CC2)cs1,-17.45%
19,Cn1c(CN2CCCCC2)nnc1C1CCN(c2nccc(N)n2)CC1,21.2%
20,COCc1ccc(C(=O)N2CCOCC2c2ccc(C)o2)cc1 (stereo not given),62.13%
21,CNC(=O)CN1CC[C@H]2CN(C(=O)c3ccc(C)nc3)C[C@H]2C1,40.83%
22,O=C(CCn1cncn1)Nc1ccc(F)cc1OCC1CC1,14.47%
23,COCCNC(=O)C1CCCN(c2ccc3nncn3n2)C1 (stereo not given),-56.23%
24,COc1ccc(C2(NCc3c(C)nc4c(C)cccn34)CCCC2)cc1,-43.11%
25,Cc1nc(CC(=O)N2CCC(Nc3cccnn3)CC2)cs1,3.97%
